In general, cell viability refers to a read-out of living cells in per cent, often relative to untreated cells.

The whole screen tested about 3,000 compounds, of which about 45 (2%) showed an effect of 50% or more. The entries come from a sample that favours strong results as a whole.

The test system of the assay is MOLM1 and UCSD/AML1 (averaged). The assay can be described thus: cell viability relative to DMSO control (POC); higher = less growth inhibition. The following applies: 1 µM; 72 h. The procedure:
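Primary viability screen in the 3q26 EVI1-high AML cell lines MOLM1 and UCSD/AML1, compounds at 1 uM for 72 h. ATP CellTiter-Glo read-out given as percent viable over DMSO control (POC), averaged over duplicates. This mapping covers the TimTec NDL-3000 natural derivative library, whose compounds are identified by TimTec catalogue codes (ST...).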
As for `COc1ccc(-c2cc(=O)c3ccccc3o2)c(OC)c1`, the cell viability was determined as 113%.

Consider `Cc1ccccc1-c1cc(=O)c2cc(Br)ccc2o1`, for which the cell viability worked out at 106%.

Consider `CCCCc1ccc(NC(=O)c2cc(OC)c(OC)c(OC)c2)cc1`, for which the cell viability came to 49.6%.

Turning to `COc1cc(C(=O)N2CCCc3cccc(OCCNC(C)=O)c32)cc(OC)c1OC`, the cell viability amounted to 98.7%.

`COc1ccc2[nH]cc(CCNC(=O)c3nn(-c4ccccc4)nc3C)c2c1`: the cell viability is 107%.

`CC(C)c1ccc(/C=C/C(=O)N2CCC3(O)CCCCC3C2c2ccc(F)cc2)cc1` (stereo not drawn): the cell viability was found to be 77.9%.

In the case of `COc1ccc(OC)c2c(C)cc(SCC(=O)c3ccc4c(c3)OCCO4)nc12`, the cell viability stood at 101%.

As for `O=C(/C=C/c1ccccc1)c1ccc(O)cc1O`, the cell viability was determined as 96.7%.

Consider `COCCOC(=O)c1c(C)n(CCOC23CC4CC(CC(C4)C2)C3)c2c1cc(O)c1ccccc12`, for which the cell viability came out at 81.2%.

Regarding `CC(=O)c1nc2ccccc2n1CC(=O)NCCOc1ccccc1`, the cell viability is 98.2%.

With `O=C(CCNc1cccc(Cl)c1)c1cc2ccccc2oc1=O`, the cell viability came out at 115%.

As to `O=C(Cn1c(=O)cc(C(=O)N2CCc3ccccc3C2)c2ccccc21)Nc1ccc(Cl)cc1`, the cell viability came to 105%.

In the case of `CCc1ccc(-c2cc(-c3cc(OC)c(OC)c(OC)c3)[nH]c(=O)c2C#N)cc1`, the cell viability came out at 96.9%.

Take `CCOC(=O)c1ccc2nc3c(=O)[nH]c(=O)nc-3n(CCc3ccc(OC)c(OC)c3)c2c1`: the cell viability is 99.7%.

With `Cc1ccc2oc(-c3ccccc3C)cc(=O)c2c1`, the cell viability is 21.6%.

`COc1cc(OC)cc(C(=O)Nc2cc(OC)cc(S(=O)(=O)c3ccc(Cl)cc3)c2)c1`: the cell viability stood at 92.8%.

Consider `CCOC(=O)CCc1ccc2c(c1)NC(=O)CC2`, for which the cell viability worked out at 91.8%.

In the case of `COc1cc(O)c(C(=O)/C=C/c2ccco2)c(OC)c1`, the cell viability stood at 112%.

Turning to `C=CCN(C(=O)CSc1nc2c(=O)[nH]cnc2n1-c1ccccc1)c1ccccc1`, the cell viability came to 98%.

As for `COc1cc(C(=O)N2CCN(c3cccc(C)c3C)CC2)cc(OC)c1OC`, the cell viability amounted to 12.5%.

As for `COc1ccc2c(O)c([N+](=O)[O-])c(=O)oc2c1`, the cell viability stood at 105%.

For `COc1ccccc1NC(=O)c1ccc2c(c1)OCO2`, the cell viability came out at 94.7%.

As to `CCOc1ccc2oc(=O)cc(CN3CCNCC3)c2c1`, the cell viability was 90.2%.

Consider `Cc1ccc2oc(-c3ccc(Cl)cc3)cc(=O)c2c1`, for which the cell viability was 85.9%.

Turning to `COC(=O)C1=C(C)NC(SC)=C(C#N)C1c1cc(OC)c(OC)c(OC)c1` (stereo not drawn), the cell viability came out at 18.3%.

Consider `COc1cc(OC)cc(C(=O)Nc2ccccc2C(=O)Nc2ccccc2Cl)c1`, for which the cell viability is 95.1%.

In the case of `COC(=O)C1=C(C)NC2=C(C(=O)CCC2)C1c1cc(OC)c(OC)c(OC)c1` (stereo not drawn), the cell viability turned out to be 94.9%.

Regarding `CC1(C(=O)O)CCC2(C)CCC3(C)C(=CC(=O)C4C5(C)CCC(OC6OC(C(=O)O)C(O)C(O)C6OC6OC(C(=O)O)C(O)C(O)C6O)CC5CCC43C)C2C1.CC1(C(=O)O)CCC2(C)CCC3(C)C(=CC(=O)C4C5(C)CCC(OC6OC(C(=O)O)C(O)C(O)C6OC6OC(C(=O)O)C(O)C(O)C6O)CC5CCC43C)C2C1.CC1(C(=O)O)CCC2(C)CCC3(C)C(=CC(=O)C4C5(C)CCC(OC6OC(C(=O)O)C(O)C(O)C6OC6OC(C(=O)O)C(O)C(O)C6O)CC5CCC43C)C2C1.[Fe]` (stereo not drawn), the cell viability is 91.5%.

As for `Cc1ncnc2nc[nH]c12`, the cell viability amounted to 3.11%.

Consider `Cc1cc(=O)[nH]c(SCC(=O)Nc2cccc(C)c2C)n1`, for which the cell viability was 114%.

As for `COc1cc(C(=O)Nc2ccccc2NC(=O)c2cc(OC)c(OC)c(OC)c2)cc(OC)c1OC`, the cell viability was 95.9%.

On to `O=C(O)CNC(=O)c1ccc(Cl)cc1`, for which the cell viability was determined as 108%.

On to `CCC1C/C(=C\c2ccc(OC)cc2)C(=O)/C(=C/c2ccc(OC)cc2)C1` (stereo not drawn), for which the cell viability is 12.8%.

In the case of `O=C(/C=C/c1ccc(Cl)cc1Cl)c1cccc2ccccc12`, the cell viability was 95.1%.

For the molecule `CC(C)c1ccc(NC(=O)Cn2c(=O)cc(C(=O)N3CCc4ccccc4C3)c3ccccc32)cc1`, the cell viability is 97.1%.

Turning to `Cc1ccc(/C=C2\Oc3cc(O)ccc3C2=O)cc1`, the cell viability was 98.7%.

As for `C=C(C)C1CCC2(C)CCC3(C)C(CCC4C5(C)CCC(OC(C)=O)C(C)(C)C5CCC43C)C12` (stereo not drawn), the cell viability came to 102%.

For `O=c1cc(O)c2cc(Cl)ccc2o1`, the cell viability came out at 101%.

As to `CCOC(=O)c1sc(NC(=O)/C=C/c2ccccc2)c(C(=O)OCC)c1C`, the cell viability is 96%.

On to `COc1cc(OC)c(C(=O)/C=C/c2ccccc2)c(OC)c1`, for which the cell viability was found to be 33%.

`COc1ccc(C2c3[nH]c4ccccc4c3CCN2C(=O)/C=C/c2ccc(OC)c(OC)c2)cc1` (stereo not drawn): the cell viability worked out at 81.9%.

For the molecule `CN(C)S(=O)(=O)Nc1ccc(S(=O)(=O)N2CCc3ccccc3C2)cc1`, the cell viability amounted to 98.2%.

Take `COc1ccc(C=O)cc1COc1ccc2c(c1)CCC2`: the cell viability was 47.2%.

Regarding `Cc1ccc2c(CN3CCN(Cc4ccc(Cl)cc4)CC3)cc(=O)oc2c1`, the cell viability stood at 96.2%.

Consider `COc1ccc(C(=O)/C=C/c2ccccc2)c(O)c1`, for which the cell viability was 101%.

In the case of `COc1ccc(C(=O)N2CCN(Cc3cc(=O)oc4cc(C)ccc34)CC2)c(OC)c1`, the cell viability amounted to 93%.

With `CCc1ccc(C2C(C#N)=C(N)Oc3cc(O)ccc32)cc1` (stereo not drawn), the cell viability is 110%.

As to `Cc1ccc2oc(C(Cl)(Cl)Cl)cc(=O)c2c1`, the cell viability was determined as 26.6%.

Take `CCOC(=O)c1c(CSCc2ccccc2)n(-c2ccccc2)c2cc(Br)c(OC)cc12`: the cell viability was 110%.

`Cn1c(=O)c2c(nc3n2CC(C24CC5CC(CC(C5)C2)C4)=NN3CCO)n(C)c1=O`: the cell viability was 106%.

Turning to `O=C1CC(n2nnnc2-c2ccccc2Cl)C2COC1O2` (stereo not drawn), the cell viability turned out to be 64.4%.

As to `O=C(N/N=C/c1cc(N=Nc2cccc3ccccc23)ccc1O)c1ccc2c(c1)OCO2`, the cell viability was determined as 64.5%.

Regarding `COc1ccc2oc(C(Cl)(Cl)Cl)cc(=O)c2c1`, the cell viability stood at 3.78%.

In the case of `CCC(O)/N=C/c1c(O)c(O)c(C(C)C)c2cc(C)c(-c3c(C)cc4c(C(C)C)c(O)c(O)c(/C=N/C(O)CC)c4c3O)c(O)c12` (stereo not drawn), the cell viability was determined as 88.9%.

Consider `O=C1C[C@H](n2nc(-c3ccccc3Br)oc2=S)[C@H]2CO[C@@H]1O2`, for which the cell viability was 55.5%.

For `CCOC(=O)N1CCc2[nH]c3ccc(Cl)cc3c2C1`, the cell viability came out at 89.6%.

Consider `CCOC(=O)CC[C@@H](C)[C@H]1CC[C@H]2[C@@H]3CC[C@@H]4C[C@H](O)CC[C@]4(C)[C@H]3C[C@H](O)[C@]12C`, for which the cell viability came out at 86%.

For `N#CC1=C(N)Oc2[nH]c(=O)[nH]c(=O)c2C1c1ccccc1F` (stereo not drawn), the cell viability worked out at 94.3%.

Take `O=C(/C=C/c1cccc(Cl)c1)c1ccc(OC(=O)c2cccc([N+](=O)[O-])c2)cc1`: the cell viability worked out at 102%.

For `CC(C)COc1ccc(C(=O)N/C(=C\c2ccccc2)C(=O)NCCNC(=O)/C(=C\c2ccccc2)NC(=O)c2ccc(OCC(C)C)cc2)cc1`, the cell viability came to 103%.

Regarding `Cc1ccc(C)c(NC(=O)CN2CCN(Cc3cc(=O)oc4cc(C)ccc34)CC2)c1`, the cell viability was determined as 98.3%.

Turning to `COC(=O)C1=C(C)NC2=C(C(=O)CC(c3ccc(OC)c(OC)c3)C2)C1c1cc(OC)c(OC)c(OC)c1` (stereo not drawn), the cell viability was 101%.

With `CCOc1cc(/C=C2\Oc3ccc(C(=O)OC)cc3C2=O)ccc1O`, the cell viability turned out to be 16.8%.

The values above are taken from the supplement of paper PMC11150407.
